High-throughput results (PubChem BioAssay)
Shown are actives, neighbours in structure and some others; about 4.1% of the full set was active somewhere.
ssDAF-12 act: activators of S. stercoralis DAF-12 nuclear receptor; activation, % at 6.8 µM; HEK293 ssDAF-12/GRIP1 lit1-tk-luc reporter, luminescence; % of 3 µM dafachronic acid response; 1% of 370,000 active;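 active = activation above the mean over all tested compounds plus 3 SD, cut at about 0.9% in these data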
DAX1 inh-1: inhibitors of human orphan nuclear receptor DAX1 (NR0B1). P51843. inhibition, % at 6.75 µM. 0.99% of 340,000 active. HEK293 Gal4-DAX1 luciferase reporter, luminescence;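 active = inhibition above the mean over all tested compounds plus 3 SD, cut at about 4.2% in these data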;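 also: inhibition shows as a rise in luminescence from relieved DAX1 repression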
Target sequence (P51843 207-470 limits assumed): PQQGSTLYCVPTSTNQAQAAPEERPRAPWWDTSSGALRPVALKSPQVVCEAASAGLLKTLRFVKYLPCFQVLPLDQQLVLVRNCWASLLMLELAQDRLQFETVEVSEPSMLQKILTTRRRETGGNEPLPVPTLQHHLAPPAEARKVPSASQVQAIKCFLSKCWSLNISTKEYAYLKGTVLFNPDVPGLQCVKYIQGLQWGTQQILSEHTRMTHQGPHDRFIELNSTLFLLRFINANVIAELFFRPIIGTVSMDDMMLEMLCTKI
hcDAF-12 act: activates DAF-12 receptor from parasite H. contortus; activation, % at 6.8 µM; AID 652067; HEK293 hcDAF-12 lit1-tk-luc reporter, luminescence; 0% DMSO, 100% Δ7-dafachronic acid; 1.4% of 370,000 active;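 active = activation above the mean of all tested compounds plus 3 SD, cut at about 5.5% in these data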
DAX1 inh-2: inhibitors of DAX1 repression of SF-1 activated StAR promoter | 1.1% of 370,000 active | AID 652010 | HEK293T StAR-luciferase reporter, SF-1/DAX-1 repression relief | inhibition, % at 6.8 µM;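 active = inhibition above the mean over all tested compounds plus 3 SD, cut at about 3.6% in these data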;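 also: higher inhibition means more luminescence from relief of DAX-1 repression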
hgDAF-12 ag: activates the H. glycines DAF-12 receptor ligand-binding domain; activation, % at 6.8 µM; HEK293 GAL4-hgDAF12 UAS-luciferase reporter, agonist luminescence; normalized to butyrate control; 1.8% of 370,000 active; AID 687014;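 active = activation above a cutoff set at the mean of all screened compounds plus 3 SD, cut at about 10% in these data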
Large screens that a line does not name were inactive.

O=C(NC(=S)Nc1cccnc1Cl)c1ccc(F)cc1	DAX1 inh-1 5.4
COc1ccc(F)cc1-c1cc(C(C)=O)c2n(c1=O)CCC2	none (no result: DAX1 inh-1)
COc1ccc(C2(C)NC(=O)N(CC(=O)N(c3ccccc3)C3CCS(=O)(=O)C3)C2=O)cc1 (stereo unspecified)	none
COc1ccc(OC)c(-c2nnc(SCC(=O)N3CCCC3)o2)c1	DAX1 inh-1 4.9
CCc1cccc2c1NC(=O)C21OCCO1	ssDAF-12 act 1.2
NC(=O)CN(c1ccc([N+](=O)[O-])cc1)S(=O)(=O)c1ccccc1	DAX1 inh-1 4.4
Nc1[nH]c(C(=O)c2ccc(Br)cc2)c(-c2ccccc2Cl)c1C(=O)NCCc1c[nH]c2ccccc12	none (no result: DAX1 inh-1)
Fc1ccc2nc(N3CCOCC3)sc2c1	hgDAF-12 ag 11.7
CC(C)CC(C)NC(=O)c1ccc(C(F)(F)F)cc1 (stereo unspecified)	DAX1 inh-1 4.7
C=CCSc1[nH]c(=O)cc(C)c1C(N)=O	DAX1 inh-1 5.1
NS(=O)(=O)c1ccc(NC(=O)CN2C(=O)C3C4C=CC(C4)C3C2=O)cc1 (stereo unspecified)	DAX1 inh-1 5.5
Cc1cnc(C=O)c2cccc([N+](=O)[O-])c12	hcDAF-12 act 5.9
CNS(=O)(=O)c1ccc(NC(=S)Nc2ccc3c(c2)OCO3)cc1	hgDAF-12 ag 11.5
COc1ccc(CNC(=O)C2CC(c3ccc(OC)cc3)=NO2)cc1 (stereo unspecified)	none
O=C(Nc1ccc2c(c1)OCO2)C1CCCCC1	DAX1 inh-2 4.0
Cc1cc(C(=O)OCC(=O)NCc2ccccc2)c(C)o1	none
O=C(COc1cc2oc(=O)c3c(c2cc1Cl)CCCC3)N1C[C@H]2C[C@@H](C1)c1cccc(=O)n1C2	DAX1 inh-1 5.7
Cc1cccc(C)c1-n1nnnc1C1(C)Cn2nccc2C(=O)N1Cc1ccc(F)cc1 (stereo unspecified)	none (no result: DAX1 inh-1)
Cn1c(=O)c2c(nc(SCCN3CCOCC3)n2Cc2ccccc2Cl)n(C)c1=O	none
Cc1cc([N+](=O)[O-])nn1CC(=O)N(C)C1CCCCC1	hcDAF-12 act 6.3
CCOC(=O)c1[nH]c2c(c1-c1ccccc1)C(=O)CC(c1ccccc1)C2 (stereo unspecified)	DAX1 inh-1 6.6
CN(Cc1ccccc1)C(=O)OCc1cn(Cc2ccc(C(F)(F)F)cc2)nn1	none (no result: DAX1 inh-1)
Cc1ccc(/C=C/c2nnc(-c3cccc(C)c3)o2)cc1	none
Cc1cc(F)ccc1C(O)c1ncc(-c2ccc3ccccc3c2)[nH]1 (stereo unspecified)	DAX1 inh-2 3.7 (no result: DAX1 inh-1)
O=C(Nc1ccccc1)OC[C@@H]1CSCCS(=O)(=O)N1	none (no result: DAX1 inh-1)
CCOc1ccc(S(=O)(=O)N(C)CC(=O)NC2CCCC2)cc1	none
CCn1c(C)nc2cc(-c3nc4n(n3)Cc3ccccc3-4)ccc21	none (no result: ssDAF-12 act, hcDAF-12 act, DAX1 inh-2, hgDAF-12 ag)
Oc1ccc(Br)cc1-c1cc(-c2ccco2)[nH]n1	none
CCc1ccc(Sc2cc(C(=O)NCCN3CCOCC3)c3ccccc3n2)cc1	none
Clc1cnc(N/N=C/c2cccs2)c(Cl)c1	ssDAF-12 act 1.0
Nc1ccc2c(c1)C(=O)C(=O)c1ccccc1-2	none
NNC(=O)c1ccc(Cn2cc(Br)cn2)o1	DAX1 inh-1 4.5
O=C(CNC(=O)c1cccs1)OCc1ccc(Br)cc1	none
CC(C)Oc1ccc(N2CC(C(=O)Nc3ccc4c(c3)OCO4)CC2=O)cc1 (stereo unspecified)	ssDAF-12 act 1.4
Cc1ccc2nc(C3CCCCC3)c(Cc3cccc(F)c3)n2c1	none (no result: DAX1 inh-1)
CC(C)n1nnnc1C1c2ccccc2OCC(=O)N1Cc1cccc(C(F)(F)F)c1 (stereo unspecified)	none (no result: DAX1 inh-1)
Cc1ccc([N+](=O)[O-])cc1S(=O)(=O)N1CCN(C)CC1	DAX1 inh-1 6.3
Cn1c(O)c(N=Nc2ccc(F)cc2)c2ccccc21	hcDAF-12 act 5.6
O=c1c(-c2cccs2)nc2ccccc2n1C(c1ccccn1)c1nc2ccccc2[nH]1 (stereo unspecified)	hgDAF-12 ag 11.6 (no result: DAX1 inh-1)
Oc1cc2ccccc2cc1-c1n[nH]c(=S)o1	none
Cc1ccccc1OCC(=O)Nc1ccc2c(c1)OCO2	none
N#C/C(=N\Nc1ccccc1F)C(=N)N1CCCCC1	hgDAF-12 ag 11.1
CC1=Cc2ccccc2C(C#N)N1C(=O)c1ccccc1 (stereo unspecified)	none
COc1cccc(OCc2cc(C(=O)N3CCCC3c3ccccn3)no2)c1 (stereo unspecified)	hgDAF-12 ag 12.4
COc1cc(C(C[N+](=O)[O-])c2c(C)cc3ccccn23)ccc1O (stereo unspecified)	DAX1 inh-1 4.4
CCCCC#Cc1ccccc1COC[B-](F)(F)F	none (no result: DAX1 inh-1)
COc1ccc(CNC(=O)c2c(N)[nH]c(C(=O)c3ccccc3)c2-c2ccc3ccccc3c2)cc1OC	none (no result: DAX1 inh-1)
CCCCc1nc2cc(C(=O)N3CCC(O)CC3)ccc2o1	ssDAF-12 act 1.0, hcDAF-12 act 6.2, hgDAF-12 ag 11
O=C(/C=C/c1ccccc1)Nc1cc(S(=O)(=O)N2CCOCC2)ccc1N1CCOCC1	DAX1 inh-1 4.5
CCc1cc2c(NC(Cc3c[nH]c4ccccc34)C(=O)O)nc(C)nc2s1 (stereo unspecified)	none
O=C(CSc1ccc2c(c1)OCCO2)Nc1ccc2c(c1)OCO2	none (no result: ssDAF-12 act, hcDAF-12 act, DAX1 inh-2, hgDAF-12 ag)
CCOCCOC(=O)c1[nH]c2c(c1C)C(=O)CC(c1ccc(N(C)C)cc1)C2 (stereo unspecified)	none
O=C(CSc1nnc(NC(=O)c2ccc(F)cc2F)s1)NC1CC1	none
CCCCNC(=S)N(CCCO)Cc1cc2cc3c(cc2[nH]c1=O)OCCO3	none
O=C1c2nc3ccccn3c2C(=O)N1Cc1ccccc1	ssDAF-12 act 1.4
O=c1c(-c2ccnn2-c2ccc(F)cc2)cnc2n1CCS2	none
S=C(NCC1(c2ccccc2)CCCC1)Nc1ccccc1	none
COC(=O)[C@]12C[C@H](CC(=O)NCc3cccc(C(F)(F)F)c3)C(=O)N(Cc3ccc4c(c3)OCO4)C1=C[C@H](C(C)C)O[C@@H]2C1CC1	none (no result: DAX1 inh-1)
Cc1ccc(OC(=O)c2cccc(S(=O)(=O)N3CCCC3)c2)c(-n2nc3ccccc3n2)c1	hgDAF-12 ag 11.3
CCCCCn1c(=O)[nH]c2cc(C(=O)NC3CCN(Cc4ccccc4)CC3)ccc2c1=O	DAX1 inh-1 6.5
COC(=O)C[C@@H]1CC[C@@H]2[C@@H](COc3ccc(NC(=O)Nc4cccc(Cl)c4)cc3C(=O)N2C)O1	none (no result: DAX1 inh-1)
Cc1cc(C)n2ncc(C(=O)O)c2n1	none
CC1(c2nnnn2Cc2ccccc2)CCCC(=O)N1Cc1cccs1 (stereo unspecified)	none (no result: DAX1 inh-1)
CC(C)C[C@@H]1COc2cc(Br)ccc2S(=O)(=O)N1Cc1cn(CCC2OCCCO2)nn1	none (no result: DAX1 inh-1)
CC1(c2ccccc2Cl)NC(=O)N(CC(=O)Nc2cccnc2Cl)C1=O (stereo unspecified)	none
NC(=O)c1cccc(C(N)=O)n1	DAX1 inh-1 6.1
